Experimental data as given in the supplement of paper PMC13380429.
Unmarked numbers belong to inactive results.

System: Vero E6 infected with SARS-CoV-2
Assay: inhibition of SARS-CoV-2 cytopathic effect; higher = more antiviral protection, active = above 15
Conditions: 48 h

Row | SMILES | inhibition of SARS-CoV-2 cytopathic effect (1 nM) | inhibition of SARS-CoV-2 cytopathic effect (8.33 nM) | inhibition of SARS-CoV-2 cytopathic effect (100 nM) | inhibition of SARS-CoV-2 cytopathic effect (833.33 nM) | inhibition of SARS-CoV-2 cytopathic effect (10000 nM)
1 | Cc1noc(NS(=O)(=O)c2cccc3c(N(C)C)cccc23)c1C | 0.18% | 0.76% | 0.03% | 1.44% | 0.04%
2 | Oc1cc2c(cc1O)CN(C(=S)NCCc1ccc(Cl)cc1)CCC2 [capsazepine] | -5.03% | -2.95% | -0.11% | -0.65% | 3.42%
3 | CO[C@H]1/C=C\C=C(/C)C(=O)NC2=CC(=O)C(NCCN(C)C)=C(C[C@@H](C)C[C@H](OC)[C@H](O)[C@@H](C)/C=C(\C)[C@@H]1OC(N)=O)C2=O [alvespimycin] | 0.5% | 1.37% | 0.62% | 1.28% | 12.4%
4 | Cc1cc(OCC(=O)O)cc(C)c1Cc1ccc(O)c(C(C)C)c1 [sobetirome] | 1.8% | -0.19% | -3.41% | -2.42% | -2.77%
5 | Cc1ccc(Sc2cncc3sc(C(N)=O)cc23)cc1 | -1.26% | -2.96% | -2.49% | -2.02% | 4.33%
6 | CN(C)CCCN1c2ccccc2Sc2ccccc21 [promazine] | 2.47% | -1.16% | 0.93% | 0.57% | -0.38%
7 | CSc1cc2c(cc1C(F)(F)F)N(C(=O)Nc1cccnc1)CC2 | -0.31% | -3.61% | 1.56% | 1.75% | 0.95%
8 | CN[C@@H]1[C@H](O)[C@H](NC)[C@H]2O[C@@]3(O)C(=O)C[C@@H](C)O[C@H]3O[C@@H]2[C@H]1O [spectinomycin] | 1.83% | 2% | 1.36% | 4.54% | 3.59%
9 | Cc1cc(C)n(-c2cccc([C@H](CC(=O)O)CN3CC[C@@H](CCc4ccc5c(n4)NCCC5)C3)c2)n1 [integrin-antagonist-1] | 6.72% | 7.35% | 0.83% | 0.99% | -0.92%
10 | CN[C@@H](C)C(=O)N[C@H]1CCCC[C@H]2CC[C@@H](C(=O)N[C@@H](c3ccccc3)c3cn(CCCCc4ccc(CCCCn5cc([C@@H](NC(=O)[C@@H]6CC[C@@H]7CCCC[C@H](NC(=O)[C@H](C)NC)C(=O)N76)c6ccccc6)nn5)cc4)nn3)N2C1=O | -2.38% | -0.21% | -2.09% | -4.99% | -13.1%
11 | OC(c1ccccc1)C1CCN(CCc2ccccc2)CC1 (stereo not given) | -0.21% | 1.17% | -0.64% | -0.54% | 0.25%
12 | CCCCCCCCCCCCCCCCCCCCCCCCC(=O)O [pentacosanoic-acid] | -2.75% | -2.46% | -0.07% | -0.23% | -2.38%
13 | O=C(Nc1c(-c2cccs2)nc2ccccn12)c1ccc(Cl)cc1 | 1.67% | -0.43% | -1.06% | 1.78% | 9.03%
14 | N[C@@]1(C(=O)O)CC[C@H]2[C@H](C(=O)O)[C@H]21 [eglumetad] | 0.4% | -0.24% | -0.34% | -0.18% | 2.06%
15 | NCc1cc(O)no1 [muscimol] | -0.61% | 0.05% | 2.35% | 0.14% | 0.49%
16 | CC#CC(=O)N1CCC[C@H]1c1nc(-c2ccc(C(=O)Nc3ccccn3)cc2)c2c(N)nccn12 [acalabrutinib] | 2.14% | -0.44% | 0.31% | -0.11% | -0.34%
17 | COc1ncc(-c2ccc3nccc(-c4ccnnc4)c3c2)cc1NS(=O)(=O)c1ccc(F)cc1F | -1.37% | -0.94% | -8.41% | -8.47% | 3.03%
18 | CC(C)OC(=O)[C@H](C)N[P@](=O)(CO[C@H](C)Cn1cnc2c(N)ncnc21)Oc1ccccc1 [tenofovir-alafenamide] | -2.51% | -1.55% | -0.12% | -2.51% | 3.48%
19 | CC(=O)N[C@@H](CC(=O)O)C(=O)N[C@@H](CCC(=O)O)C(=O)O [spaglumic-acid] | -1.79% | -1.97% | -2.69% | -1.39% | -1.24%

Row | SMILES | inhibition of SARS-CoV-2 cytopathic effect (1 nM) | inhibition of SARS-CoV-2 cytopathic effect (8.33 nM) | inhibition of SARS-CoV-2 cytopathic effect (100 nM) | inhibition of SARS-CoV-2 cytopathic effect (833.33 nM) | inhibition of SARS-CoV-2 cytopathic effect (10000 nM)
20 | CS(=O)(=O)c1ccc(-c2cn3ccccc3n2)cc1 [zolimidine] | -3.68% | 0.55% | 3.07% | -5.22% | -2.8%
21 | c1ccc(Cn2c(-c3ccc(OC[C@H](C4CCNCC4)n4c(-c5ccccc5)nc5ccccc54)cc3)nc3ccccc32)cc1 [deltarasin] | -4.79% | -0.65% | -1.55% | -1.93% | -33.6%
22 | C/C(=N\Nc1nnc2c(n1)[nH]c1c(C)cccc12)c1ccccn1 | 0.125% | -0.485% | 1.94% | 1.06% | -7.81%
23 | CN1[C@@H]2CC[C@H]1C[C@@H](OC1c3ccccc3CCc3ccccc31)C2 [deptropine] | 0.19% | 0.38% | 1.32% | -0.87% | 12.7%
24 | CN1[C@@H]2CC[C@H]1C[C@@H](OC(c1ccccc1)c1ccccc1)C2 [benztropine-mesylate] | 1.74% | -0.55% | 1.26% | -8.96% | -7.74%
25 | CN[C@@H]1[C@@H](O[C@H]2O[C@H](CO)[C@@H](N)[C@H](O)[C@H]2O)O[C@H]2C[C@@H](N)[C@@H](O[C@H]3[C@H](O)[C@@H](O)[C@H](N)C[C@@H]3N)O[C@@H]2[C@@H]1O [apramycin] | -4.27% | -2.53% | -2.38% | 0.37% | 0.71%
26 | C/C(O)=C(\C#N)C(=O)Nc1cc(Br)ccc1Br | 0.38% | 0.96% | -1.74% | 2.02% | 1.5%
27 | CC(C)Cc1ccc(C(C)C(=O)O)cc1 (stereo not given) [ibuprofen] | 1.03% | -0.113% | -0.0767% | 1.1% | -0.35%
28 | O=C1c2c(O)cc(O)cc2O[C@H](c2cc(O)c(O)c(O)c2)[C@H]1O [dihydromyricetin] | 2.39% | 3.54% | 1.66% | 1.69% | -1.52%
29 | O=C1CCC[C@@H]2[C@H]3CCC[N+]4([O-])CCC[C@@H](CN12)[C@@H]34 (stereo not given in full) [oxymatrine] | 2.76% | 1.55% | 1.11% | 0.79% | -1.71%
30 | Cc1cccc(C)c1NC(=O)CN1CCCCCC1 [pincainide] | -3.17% | -5.99% | -2.63% | -1.95% | 0.04%
31 | CSc1ccc2c(c1)N(CCC1CCCCN1C)c1ccccc1S2 (stereo not given) [thioridazine] | 1.41% | 3.38% | -2.55% | 1.05% | 41.9% (active)
32 | CCCCCCCCCCCCCCCC[N+](C)(C)CCN(Cc1ccc(OC)cc1)c1ncccn1 [thonzonium] | -1.08% | -1.07% | 3.19% | -1.67% | -15.8%
33 | O=C(NCCO)c1cccc(-c2cc(Nc3ccc(OC(F)(F)F)cc3)ncn2)c1 | 0.82% | 1.06% | 2.91% | 3.22% | 0.55%
34 | N=C(N)NCCC[C@H](NC(=O)c1sccc1NS(=O)(=O)c1cccc2nsnc12)C(=O)O | -1.17% | 0.96% | 1.72% | 0.4% | 1.98%
35 | CCOC(=O)C1=C(C)NC(C)=C(C(=O)OCC)C1c1ccccc1/C=C/C(=O)OC(C)(C)C [lacidipine] | 2.1% | -0.72% | 0.07% | 3.01% | 3.85%
36 | CCNC(=O)N1CCN(CCCC(c2ccc(F)cc2)c2ccc(F)cc2)CC1 [amperozide] | -5.99% | -8.04% | -8.94% | -7.67% | -9.06%
37 | COc1ccc(-c2cc3c(C)nc(N)nc3n([C@H]3CC[C@H](OCCO)CC3)c2=O)cn1 | -0.21% | 2.83% | 0.43% | -10.1% | -10.3%
38 | COc1ccc2[nH]c(I)c(CCNC(C)=O)c2c1 [2-iodomelatonin] | 3.34% | 4.46% | 0.99% | 0.89% | 0.94%
